# According to PubChem BioAssay AID687036 (The Scripps Research Institute Molecular Screening Center, 2013):
# Screen size: about 3,300 compounds; about 1,400 (42%) were called active.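 Rule for the calls: active = mean inhibition across replicates above the hit cutoff derived for the earlier primary screen (cut at about 22% in these data); inactive = the rest.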 So high a share suggests a set chosen from earlier hits. Shown is part of a subset that was picked to be rich in actives.
# Biological target: Protein arginine N-methyltransferase 1 (Homo sapiens) (UniProt Q99873)
# Sequence (Q99873 whole entry, looked up): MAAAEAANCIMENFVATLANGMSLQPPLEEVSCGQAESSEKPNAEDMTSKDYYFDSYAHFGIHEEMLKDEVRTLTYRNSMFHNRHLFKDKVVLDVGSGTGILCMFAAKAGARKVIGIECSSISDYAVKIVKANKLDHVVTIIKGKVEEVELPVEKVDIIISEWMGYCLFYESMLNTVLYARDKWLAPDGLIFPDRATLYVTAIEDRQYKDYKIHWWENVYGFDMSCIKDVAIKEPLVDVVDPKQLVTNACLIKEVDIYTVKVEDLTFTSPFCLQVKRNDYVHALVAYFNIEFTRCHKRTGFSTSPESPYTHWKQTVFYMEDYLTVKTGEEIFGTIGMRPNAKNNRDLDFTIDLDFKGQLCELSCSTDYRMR
# Assay: PRMT1 methyltransferase inhibitors, confirmation, biochemical, fluorescence polarization, triplicate (AID 687036)
# Conditions: recombinant His-PRMT1, activity-based probe fluorescence polarization; at 2.79 µM; hits give high values
row,SMILES,inhibition
1,O=C1NC(=O)N(Cc2ccco2)C(=O)/C1=C\c1ccc(-c2ccc(F)cc2)o1,52.9% (active)
2,O=C1N=c2ccccc2=C/C1=C\c1c(O)[nH]c(=S)[nH]c1=O,55.4% (active)
3,Cc1cc(N2CCNC[C@@H]2C)ccc1N1CC[C@H](O)C1,4.59% (inactive)
4,CCOC(=O)CC(SP1(=S)OCC2(CCCCO2)C(C2CCCCO2)O1)C(=O)OCC (stereo unspecified),60.2% (active)
5,Cc1cc(/C=C2/C(=O)NC(=O)N(Cc3ccco3)C2=O)c(C)n1-c1ccc(C(=O)O)cc1,-1.23% (inactive)
6,COc1ccc(N2C(=O)/C(=C/c3ccco3)C(=O)NC2=S)cc1,75.2% (active)
